Assay outcomes as filed in PubChem.
FLuc modulator: inhibits or activates purified firefly luciferase, miR-21 counter-screen; purified FLuc, Km substrates, luminescence inhibition; Potency, µM (series often up to 57.5 µM), usual class: inhibitors; 360,000 compounds, 6.9% hits; AID 588342; further: nearly all actives have a fitted effect of over 55% in size
Target sequence (P08659 whole entry, looked up): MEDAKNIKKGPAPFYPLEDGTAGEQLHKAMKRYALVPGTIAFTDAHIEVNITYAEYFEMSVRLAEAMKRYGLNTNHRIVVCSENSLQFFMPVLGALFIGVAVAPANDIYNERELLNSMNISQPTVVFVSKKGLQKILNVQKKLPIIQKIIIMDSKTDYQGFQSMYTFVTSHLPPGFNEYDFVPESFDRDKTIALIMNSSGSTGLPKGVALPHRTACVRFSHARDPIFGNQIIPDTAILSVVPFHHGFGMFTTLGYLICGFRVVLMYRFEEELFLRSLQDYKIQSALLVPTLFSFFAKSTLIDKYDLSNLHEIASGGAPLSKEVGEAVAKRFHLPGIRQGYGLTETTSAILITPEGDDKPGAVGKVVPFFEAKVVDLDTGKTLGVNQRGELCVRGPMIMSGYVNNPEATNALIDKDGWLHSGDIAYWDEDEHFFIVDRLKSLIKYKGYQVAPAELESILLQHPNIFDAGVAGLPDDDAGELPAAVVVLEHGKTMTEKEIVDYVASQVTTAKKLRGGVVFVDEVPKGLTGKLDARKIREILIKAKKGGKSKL
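Purified P. pyralis luciferase (10nM final) with 10uM D-luciferin and 10uM ATP (Km levels) in 50mM Tris acetate pH 7.5, 10mM Mg acetate, 0.01% Tween-20, 0.05% BSA; qHTS 6-point titration, ~60 µM downward; luminescence read.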
KinaseGlo FLuc: blocks Kinase-Glo luciferase, a counter-screen artifact | Kinase-Glo luciferase, ATP luminescence, 8 min | Potency, µM (top dose mostly 38.3 µM), usual class: inhibitors | 200,000 compounds, 0.28% hits | AID 1379; further: nearly all actives have a fitted effect of over 60% in size
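Substrate mix (final 50 mM imidazole pH 7.2, 50 mM KCl, 7 mM MgCl2, 10 uM ATP, 0.01% Tween 20, 0.05% BSA) plus pin-tool compound, then Kinase-Glo detection mix; 8 min ambient, luminescence read.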
NPC1 promoter act: NPC1 promoter activation | Huh7 NPC1 promoter luciferase reporter, 24 h | Potency, µM (titrated, usually from 9.22 µM), actives largely listed as activators | 320,000 compounds, 2.4% hits | AID 485313; further: nearly all actives have a fitted effect of over 60% in size
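Cells: Huh7 expressing luciferase under the NPC1 promoter, 1500/well. Seeded 2 h, compound added, incubated 24 h at 37 °C. Luciferase reagent, 10 min ambient, then luminescence.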
SMN2 splice enh: increases expression of the SMN2 splice variant. 210,000 compounds, 2.8% hits. Potency, µM (series often up to 46.1 µM), actives largely listed as activators. AID 1458. HEK293 SMN2-luciferase splicing reporter, luminescence, 30-36 h; further: nearly all actives have a fitted effect of over 55% in size
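HEK293 cells carry an SMN2 minigene-luciferase reporter in which exon 7 inclusion puts luciferase in frame. Cells were seeded at 2000 cells/well, attached for 10-12 hours, then exposed to compounds for 30-36 hours at 37C before ONE-Glo luminescence.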
Rab9 promoter act: activates the Rab9 promoter; Huh7 Rab9 promoter-luciferase reporter, luminescence, 24 h; Potency, µM (series often up to 9.22 µM), most hits filed as activators; 320,000 compounds, 2.8% hits; further: nearly all actives have a fitted effect of over 60% in size
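Huh7 cells stably carrying Rab9 promoter–luciferase reporter, plated 1500 cells/well, compound added after 2 h and incubated 24 h at 37 °C; luciferase luminescence then read after 10 min with detection reagent.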
ELG1 genotoxic: inducers of genotoxicity in HEK293T ELG1-luciferase cells; 330,000 compounds, 1.3% hits; HEK293T ELG1-luciferase reporter, luminescence, 16 h; Potency, µM (highest dose often 46 µM), actives largely listed as activators; further: nearly all actives have a fitted effect of over 60% in size
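Luminescence read-out: rising ELG1-luciferase signal, reflecting elevated ELG1 protein under genetic stress, flags genotoxic compounds. Cells were treated for 16 hr at 37 °C before ONE-Glo detection.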
Hits are given with their value; n = inactive; u = inconclusive; x = not tested or not shown; ! = repeats disagree; [ ] = remark or other dose. Most compounds without a hit are left out; they make up all but 7.5% or so of the library. The call rests on the fitted dose curve; in most records, active means well fitted curve in the direction sought with a large enough effect; inconclusive means small, poorly fitted or top-dose-only effect, or another doubt; inactive means no such curve, though single readings can be large; an effect the other way counts as inactive or inconclusive.

SMILES	FLuc modulator	KinaseGlo FLuc	NPC1 promoter act	SMN2 splice enh	Rab9 promoter act	ELG1 genotoxic
C/C(=C/c1ccccc1)C(=O)N1CCN(c2ccc(F)cc2)CC1	n	x	n	x	n	n
Cc1ccc2nc(NS(=O)(=O)c3ccc(Cl)cc3)c(Nc3ccc(C(=O)O)cc3)nc2c1	11µM	x	x	n	x	x
O=C1c2ccccc2C(=O)N1CCOc1cccc(Br)c1	11µM	x	n	x	u	u
CCOC(=O)CNC(=O)N1CCN(S(=O)(=O)c2ccc3c(ccn3C)c2)CC1	n	x	x	x	x	x
O=C(Nc1ccc(N=Nc2ccccc2)cc1)c1cccc(Cl)c1	n	n	n	n	n	n
CC(=O)N1CCN(Cc2nc3cc(NC(=O)c4ccc(Cl)cc4)ccc3n2C)CC1	u	n	n	n	n	n
Cc1ccc(Nc2nc(CSc3nnc(-c4ccc(F)cc4)n3C)cs2)cc1	1.35µM	n	u	10µM	u	n
O=[N+]([O-])c1ccc(N=Nc2ccc(O)cc2O)cc1	6µM	u	n	n	n	n
O=C(c1ccc(-c2nc3ccccc3s2)o1)N1CCN(c2ccccc2O)CC1	17µM	x	u	x	u	n
COc1ccc(NC(=O)c2ccc3c(c2)CCN3S(=O)(=O)c2ccc(C)cc2)cc1Cl	n	x	x	n	x	x
COc1ccccc1N1CCN(S(=O)(=O)CCNC(=O)COc2ccc(C(C)C)cc2)CC1	23.9µM	x	x	x	x	x
O=[N+]([O-])c1ccc(Oc2ccc(OCc3ccccc3)cc2)nc1	n	x	n	x	n	n
COc1ccc(/C=N/NC(=O)c2cccc(C(=O)N/N=C/c3ccc(OC)cc3)n2)cc1	0.3µM	x	n	x	n	u
COc1ccccc1CCNC(=O)Cc1c(C)c2ccc(O)cc2oc1=O	n	x	x	n	x	x
CCn1cc(C(=O)Nc2ccccc2C(=O)OC)c(=O)c2ccc(C)nc21	3.38µM	n	0.562µM	11.2µM	1.12µM	u
Cc1cc(C)c(C(=O)/C=C/c2ccc3c(c2)OCO3)c(=O)[nH]1	n	n	n	x	n	n
Cc1c(Cc2ccccc2)c(=O)oc2c(C)c(OCC(=O)N3CCC(C(=O)O)CC3)ccc12	16.9µM	x	n	x	n	n
CCOc1ncccc1C(=O)Nc1ccc2c(C)cc(=O)oc2c1	n	n	3.55µM	n	u	n
COc1ccccc1Nc1nc2ccccc2[nH]1	9.5µM	n	u	n	u	n
COc1cc(/C=N/NC(=O)c2cc(-c3ccccc3)n[nH]2)ccc1O	x	n	x	x	x	x
O=C(Nc1ccc2ccccc2n1)c1ccccc1Br	3.4µM	x	u	x	3.5µM	u
CC1CC(C)CN(CCCNC(=O)c2ccc3nc(N4CCCCC4)sc3c2)C1 (stereo not drawn)	n	x	0.45µM	x	u	u
Cc1ccc(NC(=O)Cn2cnc3c(=O)n(C)c(=O)n(C)c32)c(C)c1	n	n	n	n	n	n
Cc1sc2ncn(CC(=O)N(C)c3cccc(C(F)(F)F)c3)c(=O)c2c1S(=O)(=O)N1CCN(c2ncccn2)CC1	n	x	x	n	x	x
CS(=O)(=O)n1nc(OC(=O)c2cc(Br)ccc2Cl)cc1N	u	n	n	n	n	n
SMILES	FLuc modulator	KinaseGlo FLuc	NPC1 promoter act	SMN2 splice enh	Rab9 promoter act	ELG1 genotoxic
CCOC(=O)N1CCc2c(sc(NCc3ccc(OCC)cc3)c2C(=O)Nc2ccc(OC)cc2OC)C1	15.1µM	x	x	x	x	x
O=C(O)CCSc1nnc(-c2ccc3c(c2)OCO3)o1	13µM	n	n	n	n	n
Cn1c(=O)c(C(=O)Nc2ncccc2O)c(O)c2ccccc21	u	n	3.16µM	n	u	u
O=C(Nc1ccc(OCc2cc(=O)n3ccccc3n2)cc1)c1ccccc1Cl	n	x	x	x	x	x
COc1ccccc1C1Nc2c(sc3nc(C)cc(C)c23)C(=O)N1c1ccccc1 (stereo not drawn)	u	x	x	12.6µM	x	x
CC(Sc1nnc(NC2CC2)s1)C(=O)Nc1ccc(S(N)(=O)=O)cc1 (stereo not drawn)	x	x	x	x	x	n
Cc1ccc(Cn2c(CCCNC(=O)c3ccco3)nc3ccccc32)cc1	n	x	x	n	x	x
O=C(Nc1ccc2c(c1)OCO2)c1ccc(COc2ccc3c(c2)CCC3)o1	19µM	n	u	11.2µM	3.98µM	u
CC(C)Oc1ccc(C(=O)NC(Cc2c[nH]c3ccccc23)C(=O)NN)cc1 (stereo not drawn)	12µM	x	n	x	n	n
Cc1ccc(NC(=O)Nc2cccnc2)cc1Cl	4.78µM	x	u	x	n	u
Cc1onc(-c2ccccc2)c1C(=O)Nc1ncc([N+](=O)[O-])s1	n	x	n	x	n	n
c1ccc2oc(-c3ccn[nH]3)cc2c1	8.49µM	x	2.82µM	x	3.16µM	u
CCOc1ccccc1N1CCN(S(=O)(=O)c2ccc(C3CCCCC3)cc2)CC1	n	x	x	n	x	x
C=CCOc1ccc2c(OC)c3ccoc3nc2c1OC	9.53µM	n	n	12.6µM	n	u
O=C(Nc1ccccc1F)NC1CCCCCCC1	12µM	x	u	x	4µM	u
